# Source: PubChem BioAssay
# IL-1B inflam inh: inflammasome signaling inhibition, IL-1 beta readout; THP-1 LPS/ATP IL-1B secretion, AlphaLISA, 16 h; hits give low values; activity change, % at 57.5 µM; 4.7% of 360,000 active; AID 743279; in the data active means activity change below about -50%; inconclusive means mostly about -30% to -49%
#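 THP-1 cells pretreated 1 hr with compounds (up to 57.5 uM final), then stimulated with LPS (250 ng/mL final) plus ATP (1.25 mM final); secreted IL-1B measured by AlphaLISA after 16 hr, decreased signal indicating inhibition.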
# TDP1 cell CPT: growth inhibition of DT40 Tdp1-/-;hTDP1 cells with camptothecin (screen for TDP1 inhibitors) | chicken DT40 Tdp1-/-;hTDP1 cells + 20 nM CPT, ATP luminescence, 48 h | Potency, µM (doses to about 46.2 µM), actives largely listed as inhibitors | 12% of 420,000 active; further: nearly all actives have a fitted effect of over 55% in size
#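 Chicken DT40 Tdp1-/- cells stably complemented with human TDP1 were seeded at 400 cells/well in medium containing 20 nM camptothecin, exposed to pin-transferred compounds, and grown at 37 °C for at least 48 hr. Viability was read as ATP luminescence.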
# HT1080NT lethal: kills 2HG-producing HT-1080-NT fibrosarcoma cells | 1.6% of 360,000 active | HT-1080-NT fibrosarcoma viability, CellTiter-Glo ATP luminescence, 48 h | Potency, µM (doses to about 46.1 µM), actives largely listed as cytotoxic;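 further: NT is the 2HG producing partner of a matched IDH1 knockdown line; nearly all actives have a fitted effect of over 55% in size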
#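 HT-1080-NT fibrosarcoma cells (2HG-overproducing), 750 cells/well in RPMI with 5% FBS, dosed after 2 h and incubated 48 h at 37C. CellTiter-Glo luminescence normalized to DMSO and no-cell wells; concentration-response curves fitted and classed.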
# HT1080 IDH1KD tx: HT-1080 IDH1 knockdown cell toxicity (counter line); HT-1080 IDH1 knockdown viability, ATP luminescence, 48 h; Potency, µM (highest dose often 46.1 µM), most hits filed as cytotoxic; 2% of 360,000 active; AID 686971
#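 IDH1KD HT-1080 cells, 750/well, RPMI + 5% FBS; compound pinned after 2 h settling; 48 h, 37 °C; CellTiter-Glo luminescence; % activity normalised to DMSO and no-cell wells; curves fitted, classed by r2 and efficacy.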
# DT40 TDP1 no CPT: qHTS for Inhibitors of human tyrosyl-DNA phosphodiesterase 1 (TDP1): qHTS in cells in absence of CPT. DT40 Tdp1-/- hTDP1 cells, no CPT, ATP luminescence, 48 h. Potency, µM (series often up to 46.2 µM), hits mostly inhibitors. 15% of 420,000 active; further: nearly all actives have a fitted effect of over 55% in size
#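 Camptothecin absent (DMSO only). Human TDP1-complemented DT40 knockout cells, 400 cells/well, 37 °C for minimum 48 hr; ATP measured via CellTiter-Glo, 30 min dark incubation, luminescence.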
# Numbers stand for hits; - = inactive; ? = inconclusive; . = not tested or not shown; ! = not confirmed by another sample. The list is not random: actives were taken first. Their share in the collection is about 19%. Unless noted, the call rests on the fitted dose curve; in most records, active means well fitted curve in the direction sought with a large enough effect; inconclusive means small, poorly fitted or top-dose-only effect, or another doubt; inactive means no such curve, though single readings can be large; an effect the other way counts as inactive or inconclusive.
SMILES,IL-1B inflam inh,TDP1 cell CPT,HT1080NT lethal,HT1080 IDH1KD tx,DT40 TDP1 no CPT
COc1cc(NC(=O)Cc2cccc3ccccc23)c(C(=O)O)cc1OC,-,-,-,-,-
Cc1ccc(CCNC(=O)c2ccc(CSCc3ccccc3C)o2)cc1,.,?,.,.,16µM
Cc1cc(C)n(-c2nc3ccccc3nc2N2CCC(C)CC2)n1,-,-,-,-,-
Cc1ccc(OCC(=O)N2CCOCC2)cc1C,-,-,-,-,-
CCCCc1c(-c2ccccc2OC)ncn1CCc1ccc(Cl)cc1,?,?,?,?,21µM
COc1cc(C(=O)NCCCCc2ccccc2)cc(OC)c1OC,-,?,-,-,5.8µM
COc1ccc(C(O)c2nc(-c3cccc(C(F)(F)F)c3)cs2)cc1 (stereo unspecified),-,21µM,-,?,?
c1ccc(COc2ccc(-c3cc4nc(NCCCn5ccnc5)ccn4n3)cc2)cc1,-,23µM,?,?,16µM
COC(=O)CCC(=O)NC(=S)Nc1sc(C)c(C)c1C(N)=O,-,0.16µM,?,0.33µM,0.15µM
CCO[C@@H]1OC(C(=O)N2CCN(Cc3ccccc3)CC2)=C[C@H](c2ccc(C(F)(F)F)cc2)[C@H]1CCCO,-88,?,-,-,?
Cc1nn(-c2ccccc2)c2nc(-c3ccncc3)cc(C(=O)NCc3ccco3)c12,-,?,?,?,18µM
C[N+]1(CC(=O)c2ccc(Br)cc2)CCOCC1,.,-,.,.,-
N#CC(c1ccccc1O)N1N=C(c2ccccc2)CC1c1ccccc1 (stereo unspecified),-,18µM,-,-,10µM
CN(Cc1cnn(Cc2ccccc2)c1)C(=O)c1cccc(S(=O)(=O)N2CCOCC2)c1,-,7.3µM,?,?,5.8µM
Oc1ccc(/C=N/N2CCCCC2)c(O)c1O,-,5.8µM,-,-,10.3µM
CN(C)CCCNc1nc2cc(-c3ccccc3)sc2c(=O)n1C,-,21µM,9.2µM,?,21µM
CSc1ccc(S(=O)(=O)Nc2c(C)n(C)n(-c3ccccc3)c2=O)cc1,?,-,-,-,-
CCOC(=O)c1c(NC(=O)c2cccnc2Cl)sc(C(=O)N(C)C)c1C,?,-,-,-,?
COc1ccc(-c2cc(C(F)(F)F)n3nc(C(=O)Nc4sc5c(c4C(=O)OC(C)C)CCC(C)C5)cc3n2)cc1 (stereo unspecified),.,-,.,.,-
CCN(CC)C(=O)c1csc(COCCO)n1,-,-,-,-,-
COc1ccc(CNC(=O)CSc2nc3ccc(C)cc3[nH]2)cc1OC,-,-,-,-,-
N#Cc1ccccc1OCC(=O)OCC(=O)NC1CC1,-,-,-,-,-
OCCCNc1ncnc2[nH]ncc12,-,-,-,-,-
Cc1cc(C)cc(NC(=O)c2cnn(-c3ccccc3)c2C2CCNCC2)c1,-,?,-,-,16µM
CCOC(=O)C1=C(C)NC(C)=C(C(=O)OCC)C1C(=O)OCC(=O)NCc1ccco1,-,-,-,-,21µM
SMILES,IL-1B inflam inh,TDP1 cell CPT,HT1080NT lethal,HT1080 IDH1KD tx,DT40 TDP1 no CPT
COc1ccc(-c2nc3c(C(=O)NCCN(C)C)cccc3c3ccccc23)cc1,-100,1.3µM,?,?,4.1µM
Cc1c2cnn(CC(=O)N3CCCCC3)c(=O)c2c(C)n1Cc1ccc(Cl)cc1,.,23µM,.,.,23µM
Cc1ccc(S(=O)(=O)Nc2cc3c(cc2NCc2ccccc2)n(C)c(=O)n3C)c(C)c1,.,8.2µM,.,.,23µM
S=C(NCCCN1CCOCC1)N1CCN(c2ccccc2)CC1,-,-,-,-,-
CC(=O)Nc1ccc2nc(C)n(Cc3ccc(Cl)cc3)c(=O)c2c1,-,-,-,-,?
CCOC(=O)COc1cc(N)c(Cl)cc1Cl,-53.4,-,-,-,-
COc1ccccc1NC(=O)C(Cc1ccccc1)NS(=O)(=O)c1ccc2c(c1)CCN2C(C)=O (stereo unspecified),.,-,.,.,-
Cn1c(CCN2CCCC2)nc2cc(NS(=O)(=O)c3ccc(F)cc3)ccc21,-56.2,?,-,-,?
C=C(C)Cn1c(CCn2c3ccccc3c3ccccc32)n[nH]c1=S,-,9.2µM,-,-,5.8µM
C/C(CC(=O)Nc1ccc(OCc2ccccc2)cc1)=N\NC(=O)C(=O)Nc1cccc(C)c1,?,?,-,-,9.2µM
COc1cccc(NC(=O)c2c(C)oc3nc(C)nc(N4CCCC4)c23)c1,.,-,.,.,-
CCn1c(C)nc([N+](=O)[O-])c1Sc1ccc(F)cc1,?,?,-,-,16µM
CCOC(=O)c1ccc(N2C(=O)c3n[nH]c(-c4ccco4)c3C2c2cccc(O)c2)cc1 (stereo unspecified),.,21µM,.,.,21µM
COc1ccccc1C(=O)NC1(C(F)(F)F)C(=O)Nc2c1c(=O)[nH]c(=O)n2-c1ccccc1 (stereo unspecified),.,-,.,.,-
Cc1ccc(-c2noc(CCC(=O)NCCN3CCOCC3)n2)cc1,-,-,-,-,-
N#C/C(=C/c1ccc(O)cc1)C(=O)NCc1ccc(Cl)cc1,-65,-,-,-,-
COc1ccc(C(=O)NCCN(C)C)c2nc3ccccc3cc12,-99,0.18µM,?,21µM,0.16µM
CCN(c1ccccc1)S(=O)(=O)c1ccc(Cl)c(NC(=O)COC(=O)c2ccc(O)cc2)c1,-,?,-,-,?
O=C(Cc1cccs1)Nc1ccc(-c2nc3ccccc3[nH]2)cc1,-53,?,?,?,21µM
COc1cccc(C(=O)N2CCC2(C)C(=O)NC(C)C)c1 (stereo unspecified),-,-,-,-,?
CCN1C(=O)/C(=C/c2cccs2)SC1=Nc1ccc(OC)cc1,-,7.3µM,-,-,4.1µM
COCCN(C(=S)Nc1cc(C)cc(C)c1)C(C)c1cccs1 (stereo unspecified),-,18µM,-,-,?
CCOC(=O)Cc1nnc(NC(=O)C(CC)Sc2nc(C)cc(=O)[nH]2)s1 (stereo unspecified),-,?,?,-,16.4µM
